# Screening results from PubChem.
# The list is not random: actives were taken first. Their share in the collection is about 2.3%.
# PLCb3 inh: blocks human PLC-beta3 enzyme activity; inhibition, % at 12.2 µM; Purified PLC-beta3, fluorogenic substrate, fluorescence; 370,000 tested, 0.18% active; Q01970; in the data active = inhibition above about 11%;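 also: 0% = median of compound wells on plate and 100% = full blocker control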
# MBD2 inh: inhibitors of human MBD2 binding to methylated oligonucleotide; TR-FRET; inhibition, % at 4.4 µM; AID 686964; 370,000 tested, 0.31% active; Q9UBB5; in the data active = inhibition above about 13%
# Target sequence (Q9UBB5 whole entry, looked up): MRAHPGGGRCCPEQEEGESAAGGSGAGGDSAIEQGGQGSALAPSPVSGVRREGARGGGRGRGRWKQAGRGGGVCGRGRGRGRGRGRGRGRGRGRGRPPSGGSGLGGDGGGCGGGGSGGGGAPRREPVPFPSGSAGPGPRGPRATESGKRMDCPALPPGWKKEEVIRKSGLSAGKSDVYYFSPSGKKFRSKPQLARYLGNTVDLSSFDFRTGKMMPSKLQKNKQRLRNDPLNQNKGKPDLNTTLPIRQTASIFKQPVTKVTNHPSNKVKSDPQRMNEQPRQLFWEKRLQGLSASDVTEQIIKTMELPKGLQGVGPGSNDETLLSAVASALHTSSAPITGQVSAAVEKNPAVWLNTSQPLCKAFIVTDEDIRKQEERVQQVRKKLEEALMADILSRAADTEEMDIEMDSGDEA
# LEDGF integ inh: blocks HIV-1 LEDGF/p75-dependent DNA integration | AID 743269 | inhibition, % at 3.7 µM | TR-FRET IN-LEDGF/p75 DNA integration, Eu/Cy5 | 370,000 tested, 0.64% active;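 active = inhibition above the screen-wide mean plus 3 SD, cut at about 13% in these data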;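 also: signal is the Cy5 over europium emission ratio at 671 and 618 nm; 0% = plate median of compound wells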
# UHRF1 MBD2 ctr: UHRF1 methyl-DNA binding inhibition; Q96T88; UHRF1 binding to methylated oligo, TR-FRET; inhibition, % at 4.4 µM; 370,000 tested, 0.75% active; in the data active = inhibition above about 21%;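 also: UHRF1 SRA domain binding a hemimethylated CpG hairpin DNA probe; 0% = median of test compound wells and 100% = reference inhibitor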
# PLC-gamma1 inh: PLC-gamma1 (human) inhibition, primary screen; P19174; purified PLC-gamma1, fluorogenic substrate, fluorescence; inhibition, % at 12.2 µM; 370,000 tested, 0.84% active; AID 720700; in the data active = inhibition above about 9.5%
# IN multimer up: counter-screen for LEDGF/p75 integration inhibitors: HIV-1 integrase multimerization activators. 2,000 tested, 17% active. activation, % at 7.7 µM. shares compounds with LEDGF integ inh. AID 1053131. TR-FRET HIV-1 integrase multimerization, biochemical; in the data active = activation above about 8.9%
# TR-FRET interf: TR-FRET optical interference, LEDGF/p75 integration counter-screen. shares compounds with LEDGF integ inh. TR-FRET optical interference counterscreen, HIV-1 IN multimerization. inhibition, % at 7.7 µM. 2,000 tested, under 10 active;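 active = inhibition above the mean over all tested compounds plus 3 SD, which no compound reached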;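 also: 0% = integrase with antibodies and DMSO and 100% = antibodies without integrase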
# LEDGF integ conf: LEDGF/p75-dependent HIV-1 integration inhibition, confirmation; shares compounds with LEDGF integ inh; TR-FRET LEDGF/p75-dependent HIV-1 integration, biochemical; inhibition, % at 3.7 µM; 2,000 tested, 36% active; AID 1053136; in the data active = inhibition above about 14%
# Numbers without * were called inactive; / = no result given.
SMILES,PLCb3 inh,MBD2 inh,LEDGF integ inh,UHRF1 MBD2 ctr,PLC-gamma1 inh,IN multimer up,TR-FRET interf,LEDGF integ conf
COC(=O)[C@]12C[C@H](CC(=O)N3CCSCC3)C(=O)N(Cc3ccco3)C1=C[C@H](C(C)(C)C)O[C@@H]2C,-0.1,1.7,-4.9,1.9,-0.7,/,/,/
CC(C)C(NC(=O)[C@H](Cc1ccccc1)NC(=O)OCc1ccccc1)P(=O)(O)OC(Cc1ccccc1)C(=O)O (some centres undefined),1.3,5.6,6.5,5.9,4.6,/,/,/
Oc1cc2c(cc1O)C1c3ccc(O)c(O)c3OCC1(O)C2 (centres undefined),3.1,9.1,89.1*,11.9,2.3,40.7*,-205.2,78.6*
O=c1cc(-c2ccccc2)[nH]n1-c1ccccc1,-13.6,7.4,36.6*,16.0,-0.9,1.3,-4.6,-0.8
COC1=C(NCc2ccc3c(c2)OCO3)C(=O)C(OC)=C(NCc2ccc3c(c2)OCO3)C1=O,-63.7,-0.7,13.4*,-5.5,-51.5,-1.1,4.1,0.7
CC1(OC(=O)c2ccc(Cl)nc2)C(=O)C=C2C=C3CCCN3C=C2C1=O (centres undefined),-10.2,-0.7,17.6*,13.2,-6.8,8.4,-42.3,41.7*
Oc1ccc(-c2csc(Nc3cccc4ccccc34)n2)cc1O,-29.8,-0.2,23.5*,-1.2,-16.9,16.5*,-83.2,67.9*
CCOc1ccc(Cc2c(C)[nH]c3ccc(C(=O)O)cc3c2=S)cc1,-19.9,2.4,13.9*,2.8,-10.2,1.3,-4.9,2.5
CC(C)CNc1cccc2c1S(=O)(=O)N(Cc1cn(Cc3ccc(F)cc3)nn1)Cc1ccccc1O2,-18.3,1.8,-1.6,1.7,-12.4,/,/,/
O=C1CC(c2ccco2)CC(O)=C1C=Nc1cc(Cl)ccc1O (centres undefined),-211.7,3.7,34.3*,21.1*,-157.6,5.3,-18.9,15.6*
CCOC(=O)C1CCCN(C(=O)c2cc(-c3ccncc3)nc3ccccc23)C1 (centres undefined),-6.6,-1.1,3.4,1.1,-1.6,/,/,/
CCN(C[C@H]1N[C@@](C)(C(=O)OC)[C@H]2C(=O)N(C)C(=O)[C@@H]12)S(=O)(=O)c1ccc(C)cc1,1.2,-7.3,34.5*,-1.2,0.4,-3.5,12.3,-1.1
O=C(CSc1nnc(-c2cccs2)n1Cc1ccco1)Nc1ccc(OCc2ccccc2)cc1,4.2,-1.9,2.9,0.9,1.1,/,/,/
Nn1c(SCc2ccc([N+](=O)[O-])cc2)nnc1-c1cc(-c2ccccc2)n[nH]1,-0.6,7.5,2.6,2.1,5.0,/,/,/
CC(=O)c1ccc(OC2(C)CCN(Cc3ccc4c(c3)OCCO4)C2)cc1 (centres undefined),1.3,3.2,14.8*,0.7,-1.0,-3.3,16.5,-4.7
COC(=O)[C@]12C[C@H](CC(=O)NCc3cccs3)C(=O)N(CCc3ccc(OC)c(OC)c3)C1=C[C@H](COCc1ccccc1)O[C@@H]2C,3.3,-0.4,4.4,-1.9,0.8,/,/,/
COc1ccc(/C=C/C(=O)N2CCCc3ccccc32)cc1,3.0,0.0,21.1*,-1.5,0.1,9.5*,-34.1,19.1*
COc1ccc(-c2csc3nc(C(C)(C)C)oc(=O)c23)cc1OC,-4.5,-2.9,16.5*,4.4,1.3,7.4,-27.2,7.8
C=CC[C@@H](Cc1ccc(F)cc1)C(=O)OC[C@H]1CCCN1C(=O)[C@@H](CC=C)CC(=O)N(CCO)Cc1ccccc1,1.3,-0.9,-0.6,2.8,4.1,/,/,/
CCOC(=O)CC[C@H]1CC[C@]2(CCCN(C(=O)c3ccno3)C2)O1,-2.7,4.1,-0.1,2.9,-1.0,/,/,/
Cc1ccc(C)c(NC2CCCCC2NS(=O)(=O)c2ccccc2)c1 (centres undefined),-4.0,2.3,-3.4,0.0,0.2,/,/,/
O=C(COc1ccccc1[N+](=O)[O-])NCCC1=CCCCC1,0.8,-2.5,18.5*,-1.8,1.6,0.4,-2.1,-1.3
Cc1ccc(S(=O)(=O)N2CCN(C(=O)COC(=O)c3cccnc3Cl)CC2)c(C)c1,-6.1,-7.0,66.3*,-2.2,1.6,-1.9,6.7,1.4
O=c1ccc(=O)n(-c2ccccc2)[nH]1,-6.8,-2.9,1.7,-3.7,4.9,/,/,/
CN[C@H]1C[C@H]2c3[nH]c4cccc(-c5ccccc5)c4c3CCN2C[C@H]1[C@H](C)O,-217.2,-1.1,4.3,-3.0,-193.8,/,/,/
SMILES,PLCb3 inh,MBD2 inh,LEDGF integ inh,UHRF1 MBD2 ctr,PLC-gamma1 inh,IN multimer up,TR-FRET interf,LEDGF integ conf
N#CC1=C2SCN(Cc3ccco3)CN2C(=O)CC1c1cccc2ccccc12 (centres undefined),-3.5,-1.4,54.5*,-3.4,-3.4,4.8,-24.1,3.1
CN(C)c1cccc2c1c(NS(=O)(=O)c1cn(C)cn1)nn2C,-17.8,-2.8,15.2*,-2.9,-14.7,5.1,-18.2,12.3
O=C(NC1CCCCCC1)c1cccnc1Sc1ccccc1,0.4,-4.3,24.0*,-2.2,-1.3,0.0,0.2,-2.8
CC(C)(C)N1Cc2nnn(CC3CCCCC3)c2-c2cc(F)ccc2S1(=O)=O,0.0,-4.1,-1.4,-2.8,1.7,/,/,/
Cn1nnnc1SCC(=O)N1CCN(c2ccc(Cl)cc2)CC1,-0.1,2.1,56.6*,-0.6,0.6,0.8,-2.9,1.6
Cc1cc2c(N)cccc2nn1,-30.4,9.2,73.5*,44.6*,-17.6,8.0,-28.1,78.0*
O=C1CC(c2ccco2)CC(O)=C1C=Nc1cc(Cl)ccc1Cl (centres undefined),-5.1,0.3,20.8*,24.4*,-5.5,-0.4,2.2,21.4*
CCOC(=O)C1C[C@@H](O)C=CC1=O (some centres undefined),-1.4,-3.1,-4.5,-1.5,1.1,/,/,/
COc1ccc(CCN(Cc2cccs2)S(=O)(=O)c2ccc(C)c(C)c2)cc1OC,-1.9,6.2,-1.1,-0.7,2.4,/,/,/
COc1ccc(Cn2cc(CN3CC=CS3(=O)=O)nn2)cc1,-0.5,-5.2,-3.5,4.3,-0.8,/,/,/
CCCOc1ccc(C(C)=O)cc1CC(C(N)=O)C(N)=O,0.7,0.9,-1.5,-1.4,-0.6,/,/,/
COC(=O)\C(C(C)=O)=C(/C=C/C=C/C=C/N(C)C)N(C)C,-16.7,11.4,55.5*,55.0*,-14.6,8.5,-42.6,59.3*
CCn1c(SCC(=O)c2ccc(-c3ccccc3)cc2)nnc1-c1ccc(C(C)(C)C)cc1,0.6,-2.9,0.5,4.0,0.6,/,/,/
Cc1nc2ccccc2n2c(O)c(CC(=O)O)cc12,-47.0,4.9,22.7*,16.0,-36.6,6.8,-34.4,16.5*
CCCCCC[C@H](CN(CCCC)S(C)(=O)=O)c1ccccc1,2.9,-1.2,1.5,-3.4,0.0,/,/,/
CC(C)CN1C(=O)[C@@]2(CC(=O)N(C)C2c2ccccc2)c2cc(-n3cc(CN(C)C)nn3)ccc21 (some centres undefined),-4.7,2.0,-2.3,8.4,-2.0,/,/,/
